Test in all cases: DAPPL (digital affinity profiling via proximity ligation, sequencing); 10 mM Tris-HCl pH 7.5, 50 mM NaCl, 1 mM DTT, 4% glycerol, room temperature, 30 min; GST-TFs on glutathione beads, 16-mer random dsDNA library, 0.1% formaldehyde crosslink after washing; high values mean tight binding
What all share (conditions): protein: recombinant; tags: N-terminal GST; dsDNA, one strand shown

Assay [1] deals with T1, ERF (Homo sapiens, UniProt P50548 1-548).
T1 sequence: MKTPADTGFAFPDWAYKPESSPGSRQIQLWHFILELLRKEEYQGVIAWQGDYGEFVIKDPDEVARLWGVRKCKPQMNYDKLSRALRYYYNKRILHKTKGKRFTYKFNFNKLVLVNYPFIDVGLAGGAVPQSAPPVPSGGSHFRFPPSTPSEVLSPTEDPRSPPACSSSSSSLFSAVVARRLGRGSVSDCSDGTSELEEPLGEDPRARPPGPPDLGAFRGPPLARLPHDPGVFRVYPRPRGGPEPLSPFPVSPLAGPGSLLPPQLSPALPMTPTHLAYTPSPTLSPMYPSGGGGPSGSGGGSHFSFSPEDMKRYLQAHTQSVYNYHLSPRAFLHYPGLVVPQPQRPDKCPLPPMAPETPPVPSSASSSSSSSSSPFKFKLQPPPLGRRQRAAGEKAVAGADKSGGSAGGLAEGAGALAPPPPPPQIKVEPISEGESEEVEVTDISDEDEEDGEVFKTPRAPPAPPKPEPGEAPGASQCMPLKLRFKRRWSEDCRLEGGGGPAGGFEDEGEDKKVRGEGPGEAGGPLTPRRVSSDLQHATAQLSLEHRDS
The procedure, abridged:
(§1)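 Sequencing on an Illumina NextSeq500 followed washing, crosslinking with 0.1% formaldehyde, proximity ligation (BsaI/T4 ligase, 1 h, 37 °C) and PCR amplification of pools that had been incubated for 30 min at room temperature with 200 nmole of a random double-stranded 16-mer DNA library in Tris/NaCl/DTT/glycerol buffer. Each pool held DNA-barcoded human transcription factors, expressed in yeast as GST fusions and captured on glutathione beads, plus a tag-only sample. Binding signal is a hexamer's read frequency for a factor divided by its frequency in the tag-only sample.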

The target of assay [2] is T2, ETV3L (Homo sapiens, UniProt Q6ZN32 1-361).
T2 sequence: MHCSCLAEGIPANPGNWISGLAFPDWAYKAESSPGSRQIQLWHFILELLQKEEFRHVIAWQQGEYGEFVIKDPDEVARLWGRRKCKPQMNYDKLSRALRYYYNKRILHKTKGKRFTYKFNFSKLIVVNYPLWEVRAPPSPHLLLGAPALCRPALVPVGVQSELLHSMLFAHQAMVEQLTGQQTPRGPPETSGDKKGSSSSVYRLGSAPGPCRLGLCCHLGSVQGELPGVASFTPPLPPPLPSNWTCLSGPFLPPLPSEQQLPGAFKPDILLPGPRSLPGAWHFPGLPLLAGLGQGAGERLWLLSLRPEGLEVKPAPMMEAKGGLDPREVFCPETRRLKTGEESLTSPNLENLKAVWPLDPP
In outline: as §1

In assay [3] the target is T3, ETS2 (Homo sapiens, UniProt P15036 1-469).
T3 sequence: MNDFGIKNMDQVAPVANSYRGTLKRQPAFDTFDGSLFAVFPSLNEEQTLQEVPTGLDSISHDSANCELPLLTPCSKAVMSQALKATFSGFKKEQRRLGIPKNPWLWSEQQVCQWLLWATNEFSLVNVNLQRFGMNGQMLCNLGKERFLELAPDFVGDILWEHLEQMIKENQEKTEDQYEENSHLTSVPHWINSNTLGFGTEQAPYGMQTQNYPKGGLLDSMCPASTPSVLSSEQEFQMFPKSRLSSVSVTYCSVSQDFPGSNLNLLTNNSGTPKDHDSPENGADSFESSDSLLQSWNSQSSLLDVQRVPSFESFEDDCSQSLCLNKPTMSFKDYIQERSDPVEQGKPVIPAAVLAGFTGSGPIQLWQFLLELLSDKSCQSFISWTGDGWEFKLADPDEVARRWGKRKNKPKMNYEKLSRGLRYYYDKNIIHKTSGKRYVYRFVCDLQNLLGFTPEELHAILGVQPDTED
The procedure, abridged:
as §1

Assay [4] has as its target T4, SPDEF (Homo sapiens, UniProt O95238 1-335).
T4 sequence: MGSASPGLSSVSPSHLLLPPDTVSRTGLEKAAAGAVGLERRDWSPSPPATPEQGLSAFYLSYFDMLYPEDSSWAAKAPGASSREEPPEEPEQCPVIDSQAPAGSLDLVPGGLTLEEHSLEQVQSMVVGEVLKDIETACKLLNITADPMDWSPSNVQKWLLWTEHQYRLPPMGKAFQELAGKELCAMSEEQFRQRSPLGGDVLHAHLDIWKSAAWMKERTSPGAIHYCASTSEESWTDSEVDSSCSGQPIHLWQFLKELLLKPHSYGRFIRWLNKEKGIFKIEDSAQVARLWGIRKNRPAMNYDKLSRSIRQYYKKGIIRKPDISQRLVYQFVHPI
In outline:
as §1

The target of assay [5] is T5, ETV7 (Homo sapiens, UniProt Q9Y603 1-341).
T5 sequence: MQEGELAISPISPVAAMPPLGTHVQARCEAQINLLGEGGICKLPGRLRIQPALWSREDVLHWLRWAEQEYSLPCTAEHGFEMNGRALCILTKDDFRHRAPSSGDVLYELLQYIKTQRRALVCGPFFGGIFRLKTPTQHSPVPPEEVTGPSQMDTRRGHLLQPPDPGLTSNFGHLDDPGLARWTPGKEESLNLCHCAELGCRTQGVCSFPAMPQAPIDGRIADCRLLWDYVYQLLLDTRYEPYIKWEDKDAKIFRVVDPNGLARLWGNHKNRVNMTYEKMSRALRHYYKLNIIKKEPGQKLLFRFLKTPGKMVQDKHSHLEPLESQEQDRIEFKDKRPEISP
The procedure, abridged: as §1

Assay [6] deals with T6, ELF5 (Homo sapiens, UniProt Q9UKW6-2 1-255).
T6 sequence: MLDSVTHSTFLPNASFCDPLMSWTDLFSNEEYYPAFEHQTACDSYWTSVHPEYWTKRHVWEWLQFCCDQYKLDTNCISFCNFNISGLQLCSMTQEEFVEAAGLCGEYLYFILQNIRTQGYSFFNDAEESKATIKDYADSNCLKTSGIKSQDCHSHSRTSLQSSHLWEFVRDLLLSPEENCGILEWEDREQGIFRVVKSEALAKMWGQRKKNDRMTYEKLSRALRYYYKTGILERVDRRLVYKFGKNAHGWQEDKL
The procedure, abridged: as §1

In assay [7] the target is T7, ETV3 (Homo sapiens, UniProt P41162-2 1-143).
T7 sequence: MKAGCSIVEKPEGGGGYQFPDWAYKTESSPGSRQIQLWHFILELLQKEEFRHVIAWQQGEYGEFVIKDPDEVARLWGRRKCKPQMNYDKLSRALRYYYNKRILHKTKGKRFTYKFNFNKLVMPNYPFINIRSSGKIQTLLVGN
The procedure, abridged: as §1

Assay [8] deals with ETV6 (Homo sapiens, UniProt P41212 1-452). In outline:
as §1

Chain of ETV6 (P41212 whole entry): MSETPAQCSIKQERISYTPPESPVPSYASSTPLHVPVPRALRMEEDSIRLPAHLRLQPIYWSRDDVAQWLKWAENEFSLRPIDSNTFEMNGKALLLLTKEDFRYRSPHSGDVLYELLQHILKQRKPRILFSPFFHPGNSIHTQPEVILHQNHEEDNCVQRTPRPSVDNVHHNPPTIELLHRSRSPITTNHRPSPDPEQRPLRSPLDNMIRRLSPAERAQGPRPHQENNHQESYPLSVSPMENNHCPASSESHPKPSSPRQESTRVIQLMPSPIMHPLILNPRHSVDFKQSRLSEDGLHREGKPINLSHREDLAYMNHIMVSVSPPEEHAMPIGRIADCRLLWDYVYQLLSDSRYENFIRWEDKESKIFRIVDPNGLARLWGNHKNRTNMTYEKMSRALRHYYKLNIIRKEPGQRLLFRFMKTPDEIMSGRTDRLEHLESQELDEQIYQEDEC

CGACGC: the binding signal in assay [1] was 1.17 fold enrichment (6-mer frequency, TF over GST control); in assay [2], 1.08 fold enrichment (6-mer frequency, TF over GST control); in assay [3] it was 1.16 fold enrichment (6-mer frequency, TF over GST control); in assay [4], 1.04 fold enrichment (6-mer frequency, TF over GST control); in assay [5], 1.05 fold enrichment (6-mer frequency, TF over GST control); in assay [6], 1.05 fold enrichment (6-mer frequency, TF over GST control). In addition, the binding signal in assay [7] is 1 fold enrichment (6-mer frequency, TF over GST control); in assay [8], 1.09 fold enrichment (6-mer frequency, TF over GST control).

Consider ACCCAA, for which the binding signal in assay [1] was 1.13 fold enrichment (6-mer frequency, TF over GST control); in assay [2], 1.13 fold enrichment (6-mer frequency, TF over GST control); in assay [3], 1.04 fold enrichment (6-mer frequency, TF over GST control); in assay [4], 1.04 fold enrichment (6-mer frequency, TF over GST control); in assay [5] it was 1.14 fold enrichment (6-mer frequency, TF over GST control); in assay [6], 1.06 fold enrichment (6-mer frequency, TF over GST control). For the same sequence, the binding signal was 1.01 fold enrichment (6-mer frequency, TF over GST control) in assay [7] and 1.09 fold enrichment (6-mer frequency, TF over GST control) in assay [8].

With CTTACG, the binding signal in assay [1] was 1.09 fold enrichment (6-mer frequency, TF over GST control); in assay [2] it was 1.05 fold enrichment (6-mer frequency, TF over GST control); in assay [3] it was 1.13 fold enrichment (6-mer frequency, TF over GST control); in assay [4], 1.1 fold enrichment (6-mer frequency, TF over GST control); in assay [5] it was 1.1 fold enrichment (6-mer frequency, TF over GST control); in assay [6] it was 1.15 fold enrichment (6-mer frequency, TF over GST control). Besides, the binding signal in assay [7] is 1.15 fold enrichment (6-mer frequency, TF over GST control); in assay [8], 1 fold enrichment (6-mer frequency, TF over GST control).

As for TTCCCC, the binding signal in assay [1] was 1.46 fold enrichment (6-mer frequency, TF over GST control); in assay [2], 1.69 fold enrichment (6-mer frequency, TF over GST control); in assay [3] it was 1.64 fold enrichment (6-mer frequency, TF over GST control); in assay [4], 1.43 fold enrichment (6-mer frequency, TF over GST control); in assay [5], 1.43 fold enrichment (6-mer frequency, TF over GST control); in assay [6] it was 2.17 fold enrichment (6-mer frequency, TF over GST control). Moreover, the binding signal is 1.89 fold enrichment (6-mer frequency, TF over GST control) in assay [7] and 1.73 fold enrichment (6-mer frequency, TF over GST control) in assay [8].

Take TGGGCT: the binding signal was 1.27 fold enrichment (6-mer frequency, TF over GST control) in assay [1]; 1.45 fold enrichment (6-mer frequency, TF over GST control) in assay [2]; 1.5 fold enrichment (6-mer frequency, TF over GST control) in assay [3]; 1.28 fold enrichment (6-mer frequency, TF over GST control) in assay [4]; 1.49 fold enrichment (6-mer frequency, TF over GST control) in assay [5]; 1.32 fold enrichment (6-mer frequency, TF over GST control) in assay [6]. Moreover, the binding signal in assay [7] is 1.41 fold enrichment (6-mer frequency, TF over GST control); in assay [8], 1.32 fold enrichment (6-mer frequency, TF over GST control).

As for TCACAT, the binding signal was 1.24 fold enrichment (6-mer frequency, TF over GST control) in assay [1]; 1.24 fold enrichment (6-mer frequency, TF over GST control) in assay [2]; 1.25 fold enrichment (6-mer frequency, TF over GST control) in assay [3]; 1.44 fold enrichment (6-mer frequency, TF over GST control) in assay [4]; 1.3 fold enrichment (6-mer frequency, TF over GST control) in assay [5]; 1.14 fold enrichment (6-mer frequency, TF over GST control) in assay [6]. The binding signal in assay [7] is 1.21 fold enrichment (6-mer frequency, TF over GST control); in assay [8], 1.23 fold enrichment (6-mer frequency, TF over GST control).

In the case of TACAAG, the binding signal in assay [1] is 1.1 fold enrichment (6-mer frequency, TF over GST control); in assay [2] it was 1.05 fold enrichment (6-mer frequency, TF over GST control); in assay [3], 1.1 fold enrichment (6-mer frequency, TF over GST control); in assay [4], 1.1 fold enrichment (6-mer frequency, TF over GST control); in assay [5] it was 1.02 fold enrichment (6-mer frequency, TF over GST control); in assay [6] it was 1.06 fold enrichment (6-mer frequency, TF over GST control). Further, the binding signal in assay [7] was 1.02 fold enrichment (6-mer frequency, TF over GST control); in assay [8] it was 1.04 fold enrichment (6-mer frequency, TF over GST control).

CTTGTT: the binding signal in assay [1] is 1.17 fold enrichment (6-mer frequency, TF over GST control); in assay [2] it was 1.17 fold enrichment (6-mer frequency, TF over GST control); in assay [3] it was 1.15 fold enrichment (6-mer frequency, TF over GST control); in assay [4], 1.05 fold enrichment (6-mer frequency, TF over GST control); in assay [5] it was 1.27 fold enrichment (6-mer frequency, TF over GST control); in assay [6], 1.27 fold enrichment (6-mer frequency, TF over GST control). The binding signal is 1.2 fold enrichment (6-mer frequency, TF over GST control) in assay [7] and 1.12 fold enrichment (6-mer frequency, TF over GST control) in assay [8].

Consider TTGCAC, for which the binding signal is 1.3 fold enrichment (6-mer frequency, TF over GST control) in assay [1]; 1.38 fold enrichment (6-mer frequency, TF over GST control) in assay [2]; 1.11 fold enrichment (6-mer frequency, TF over GST control) in assay [3]; 1.22 fold enrichment (6-mer frequency, TF over GST control) in assay [4]; 1.26 fold enrichment (6-mer frequency, TF over GST control) in assay [5]; 1.22 fold enrichment (6-mer frequency, TF over GST control) in assay [6]. In addition, the binding signal was 1.23 fold enrichment (6-mer frequency, TF over GST control) in assay [7] and 1.26 fold enrichment (6-mer frequency, TF over GST control) in assay [8].

The values above are taken from publication PMC7862700, “An all-to-all approach to the identification of sequence-specific readers for epigenetic DNA modifications on cytosine”.
